Sampled rows, rich in hits. Any-hit rate of the full collection: about 12%.
Gal4-VP16 FLuc – inhibits Gal4-VP16 luciferase reporter, ROR gamma counter-screen; Drosophila S2 Gal4-VP16 UAS-luciferase, luminescence, 20 h; Potency, µM (doses to about 53.6 µM), most hits filed as inhibitors; actives 3.5% (n = 310,000); AID 2546;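 further: Gal4-VP16 expression switched on by copper sulfate through the metallothionein promoter; nearly all actives have a fitted effect of over 50% in size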
Sfp inh – blocks B. subtilis Sfp PPTase activity. Q9F4F7. Biochemical Sfp PPTase activity, qHTS. Potency, µM, hits mostly inhibitors. actives 3.5% (n = 310,000). AID 1490;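 further: the enzyme is Sfp with the accession as filed and its product quenches rhodamine fluorescence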
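Fluorescence-quenching assay: 15 nM Sfp-PPTase preincubated 15 min at room temperature with compound, then 5 uM rhodamine-CoA and 12.5 uM BHQ-2-labelled YbbR peptide added. Fluorescence (ex 525/em 598 nm) read at start and after 30 min; difference gives rate.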
ALDH1A1 inh – inhibitors of human aldehyde dehydrogenase 1A1; Purified ALDH1A1, NADH fluorescence, propionaldehyde substrate; actives 7.3% (n = 220,000); P00352; Potency, µM (doses to about 75.3 µM), usual class: inhibitors; active means well fitted inhibition curve with a large enough effect, not every such curve was filed as active; inconclusive means small, poorly fitted or top-dose-only effect, or another doubt; inactive means no such curve, though single readings can be large or run the other way
PLK1 PBD block – inhibitors of human PLK1 polo-box domain binding | P53350 | Plk1 PBD binding of FITC phosphopeptide, fluorescence polarization | Potency, µM, most hits filed as inhibitors | actives 2.8% (n = 360,000) | AID 720504; further: series mostly up to about 57 µM; nearly all actives have a fitted effect of over 65% in size
RORgamma inh – blocks mouse ROR gamma transcriptional activity | Drosophila S2 Gal4-RORgamma UAS-luciferase reporter, 20 h | Potency, µM (top dose mostly 53.6 µM), most hits filed as inhibitors | actives 5.4% (n = 310,000) | P51450; further: nearly all actives have a fitted effect of over 60% in size
Target sequence (P51450 whole entry, looked up, the tested form may be a part): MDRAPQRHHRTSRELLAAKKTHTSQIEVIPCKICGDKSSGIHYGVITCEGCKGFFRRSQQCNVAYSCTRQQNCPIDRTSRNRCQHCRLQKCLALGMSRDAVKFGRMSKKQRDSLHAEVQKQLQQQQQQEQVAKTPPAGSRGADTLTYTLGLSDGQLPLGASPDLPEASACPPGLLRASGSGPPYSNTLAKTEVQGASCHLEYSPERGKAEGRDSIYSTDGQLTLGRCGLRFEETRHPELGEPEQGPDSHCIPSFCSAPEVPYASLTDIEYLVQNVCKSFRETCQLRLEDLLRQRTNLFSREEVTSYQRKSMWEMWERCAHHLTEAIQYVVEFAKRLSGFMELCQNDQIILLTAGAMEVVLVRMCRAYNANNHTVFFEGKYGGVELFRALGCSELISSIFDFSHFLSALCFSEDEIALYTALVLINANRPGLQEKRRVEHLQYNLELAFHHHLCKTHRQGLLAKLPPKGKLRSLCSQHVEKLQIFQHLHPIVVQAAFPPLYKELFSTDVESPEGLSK
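Drosophila S2 cells stably expressing Gal4-DBD/mouse RORγ fusion under metallothionein promoter plus UAS-luciferase; compound 1 h, then 700 uM CuSO4 induction for 20 h at ambient temperature; inhibition read as reduced luminescence.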
Hits are given with their value; - = inactive; ? = inconclusive; . = not tested or not shown; [ ] = dose if it differs, or a comment. Unless noted, the call rests on the fitted dose curve; in most records, active means well fitted curve in the direction sought with a large enough effect; inconclusive means small, poorly fitted or top-dose-only effect, or another doubt; inactive means no such curve, though single readings can be large; an effect the other way counts as inactive or inconclusive.

SMILES | Gal4-VP16 FLuc | Sfp inh | ALDH1A1 inh | PLK1 PBD block | RORgamma inh
Cc1ccccc1-c1csc(C(O)c2ccc(F)c(F)c2)n1 (stereo not given) | . | . | . | - | .
Cc1cc(Br)cn2c(Cc3cccc(F)c3)c(-c3ccc(C#N)cc3)nc12 | . | . | . | - | .
Cc1cccc(-n2c(C)nc3cc(C(=O)N4CCOCC4)ccc32)c1 | ? | - | . | 27µM | -
CCc1ccc(OCC(=O)O/N=C(\N)c2ccccn2)cc1 | - | - | . | - | -
CCC(=O)NC[C@H](Cc1ccc(OCCc2nc(-c3ccccc3)oc2C)cc1)N/C(C)=C\C(=O)c1ccc(C(F)(F)F)cc1 | - | - | . | . | ?
CN(Cc1ccccc1)C(=O)c1csc([C@H]2C[C@H](O)[C@@H](CO)O2)n1 | . | . | . | - | .
COC(=O)CC1C(=O)NCCN1C(=O)CSc1nc2ccccc2c(=O)n1CC(C)C (stereo not given) | ? | - | ? | - | 11µM
COC(=O)C1CCN(C(=O)COC(=O)c2ccc(OC)c(S(=O)(=O)N3CCCc4ccccc43)c2)CC1 | - | - | 4.5µM | - | -
CN(O)/C=N/C(=S)Nc1ccc(Cl)cc1Cl | - | ? | 1.58µM | 29.9µM | 17.8µM
COc1ccc(-c2cc(=O)c3c(OC)c(OC)c(OC)c(OC)c3o2)cc1 | - | - | 1.4µM | - | -
O=C(NC1c2ccccc2-c2ccccc21)c1ccco1 | - | - | - | 21.2µM | -
CCOC(=O)/C(C#N)=C1\CCCN1CC(N)=S | - | 35µM | 20µM | 21µM | ?
O=C(Nc1ccccn1)C(=O)Nc1ccccn1 | 12.6µM | - | - | - | 10µM
CCN1C(=O)[C@H]2[C@@H](c3ccc(-c4ccc(C(C)=O)cc4)cc3)N3CCC[C@@]3(C(=O)OC)[C@H]2C1=O | . | . | . | - | .
O=C(COc1ccc(C(=S)N2CCOCC2)cc1Cl)Nc1ccccc1Cl | - | 20µM | 18µM | ? | -
Cc1ccc(NC(=O)CC2SC3=NCCCN3C2=O)c(C)c1 (stereo not given) | - | ? | 1µM | ? | ?
Cc1cc(=O)c2ccc3ccccc3c2[nH]1 | - | - | ? | - | -
Cc1ccc(C(=O)NCCN2CCC(n3c(=O)[nH]c4ccccc43)CC2)cc1C | . | . | . | - | .
O=C(NCCOC12CC3CC(CC(C3)C1)C2)c1cccc(Br)c1 | - | - | 7.1µM | - | -
CCCCCn1nnnc1C1(C)CCC(=O)N1Cc1ccco1 (stereo not given) | . | . | . | - | .
COc1ccc(Cl)c2sc(N(CCN(C)C)C(=O)CCS(=O)(=O)c3ccc(C)cc3)nc12 | . | . | . | - | .
O=c1cccccc1NCc1ccccc1 | ? | 22µM | - | - | -
CSc1ccc(CN2CCC2(C)C(=O)Nc2cccc(NS(C)(=O)=O)c2)cc1 (stereo not given) | . | . | . | - | .
COCCSc1nnc(NC(=O)c2ccc(OC)c([N+](=O)[O-])c2)s1 | - | - | ? | - | -
O=C1C(C2=NC(c3ccccn3)C3C(=O)N(c4ccc(OC(F)(F)F)cc4)C(=O)C23)=C(O)c2ccccc21 (stereo not given) | - | - | . | - | -
SMILES | Gal4-VP16 FLuc | Sfp inh | ALDH1A1 inh | PLK1 PBD block | RORgamma inh
CNC(=S)N/N=C/c1cn(CCOc2ccccc2OC)c2ccccc12 | 1µM | ? | - | - | 0.89µM
CC1=CCC2C(=O)N(c3ccc(C(=O)N4CCCCCC4)cc3)C(=O)C2C1 (stereo not given) | - | - | ? | 17µM | -
COc1ccc(Nc2nc(N)nc(CN3CCOCC3)n2)cc1 | - | - | - | ? | -
Cc1ccc(C(=O)Nc2cccnc2Oc2ccc(Cl)cc2)cc1 | - | - | - | - | ?
O=C(NCc1cccc(C(F)(F)F)c1)c1ccc(=O)[nH]c1 | ? | - | . | - | -
Cc1ccccc1NC(=O)CC1(c2ccc(N(C)C)cc2)C(=O)c2ccccc2C1=O | - | - | 12.6µM | - | -
Cc1ccc(C(=O)NNC(=O)c2cc3ccccc3cc2O)cc1 | ? | - | . | - | 14µM
CCCCn1c(-c2cccs2)nc2nc3ccccc3nc21 | - | ? | - | - | -
COc1cccc(-c2cncnc2Nc2ccccc2)c1 | - | - | - | . | -
COC(=O)C1=C(O)/C(=C\c2ccc(CNC(=O)C(=O)Nc3ccc(C)c(C)c3)o2)N=C1C | - | ? | - | - | -
COc1ccc(NC(=O)CSC2CC(=O)N(c3ccc4c(c3)OCCO4)C2=O)cc1 (stereo not given) | 5µM | - | 14µM | - | ?
CCCC(c1nnnn1Cc1ccco1)N1CCC(C(N)=O)CC1 (stereo not given) | - | - | 3.55µM | - | -
O=C(CCC(=O)OCC(=O)c1ccc([N+](=O)[O-])cc1)NC1CCCCC1 | - | - | 2.8µM | - | -
CC(C)(C)C1=C[C@@H](CO)C[C@@H](CO)C1 | - | - | 28µM | - | -
CCN(CC)CCCN1C(=O)C(=O)/C(=C(/O)c2ccc3c(c2)OCCO3)C1c1ccc(C)o1 (stereo not given) | - | - | 25µM | . | -
COc1ccc(C2CCc3cc4c(cc3C2=NOC(C)=O)OCO4)cc1OC (stereo not given) | . | . | . | - | .
COc1ccc(NC(=O)Cn2ncc(Cl)c(Cl)c2=O)cc1S(=O)(=O)N1CCOCC1 | ? | - | 11.2µM | ? | ?
N#Cc1c(SCC(=O)Nc2nccs2)nc2c(c1-c1ccco1)CCCC2 | - | 20µM | ? | - | 10µM
Cc1ccccc1-c1nc2c3ccccc3nc(=S)n2[nH]1 | 1µM | - | . | - | 0.282µM
N#Cc1ccc(-c2cccnc2)nc1SCC(=O)Nc1sc2c(c1C#N)CCC2 | ? | - | - | - | 13µM
CC(=O)N1c2ccc(S(=O)(=O)NCC3CCC(C(=O)Nc4cc(C)ccn4)CC3)cc2CC1C (stereo not given) | 7.1µM | - | . | - | ?
Cc1cc(/C=N/Nc2ccc([N+](=O)[O-])cn2)c(C)n1-c1ccc(C(=O)O)cc1 | - | 56µM | ? | - | -
O=C(NCC1CCCO1)c1ccc(COc2ccc(F)cc2)o1 (stereo not given) | - | - | 10µM | - | -
COc1ccc([N+](=O)[O-])cc1NS(=O)(=O)c1ccc(C)cc1 | - | - | . | - | -
CCNC(=S)NNC(=O)CCn1cc(C)cn1 | ? | - | - | - | 6.31µM
SMILES | Gal4-VP16 FLuc | Sfp inh | ALDH1A1 inh | PLK1 PBD block | RORgamma inh
CC(C)C[C@@H](CC(=O)N[C@@H](CCCN)CC(=O)N[C@@H]1CCCC[C@H]1C(=O)N[C@H](CC(=O)N[C@@H](CCC(=O)O)CC(=O)O)CC(C)C)NC(=O)[C@@H]1CCCC[C@H]1N | - | - | - | . | -
CC(C)c1nc2cc(C(=O)N3CCNC(=O)C3c3cccc(F)c3)ccc2o1 (stereo not given) | - | - | . | - | -
Cc1cc(C)c2cc(C(c3nnnn3C3CCCC3)N3CCOCC3)c(=O)[nH]c2c1 (stereo not given) | - | 56µM | 14µM | - | -
C/C=C\C(=O)Nc1cccc(C2=NOC3(C2)C[C@H](C(N)=O)N(C(=O)/C=C/CC)C3)c1 (stereo not given in full) | - | - | . | - | -
CCOC(=O)[C@]12CCC=C1N(Cc1cccc3ccccc13)C(=O)[C@H](CC(=O)N1CCN(C(=O)C3CC3)CC1)C2 | . | . | . | - | .
Cc1oc2cc([N+](=O)[O-])c(O)c([N+](=O)[O-])c2c1C(=O)c1ccc(Cl)cc1 | - | ? | - | ? | -
CCOC(=O)C1/C(=N\O)CC(C)(O)C(C(=O)OCC)C1c1ccc(N(C)C)cc1 (stereo not given) | - | 50µM | ? | - | -
